Experimental data reported in PMC5540273 (PLoS ONE, 2017).

System: CASK
Conditions: concentration: 1 μM, replicates: in singlicate; n = 1
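Also: KINOMEscan kinase panel screen.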

| SMILES | %Inh |
| --- | --- |
| COc1cccc(C(=O)Nc2cccc(Oc3ccc4nc(NC(=O)C5CC5)cn4n3)c2)c1 | 3% |
| Cl.Cl.NCC(NC(=O)c1cc(-c2ccccc2)c(-c2ccnc3[nH]ccc23)s1)c1ccccc1 (centres unmarked) [GSK1321561] | 13% |
| CC(=O)Nc1nc2cnc(Nc3cc(NC(=O)c4cccc(C5(C#N)CC5)c4Cl)ccc3C)nc2s1 | 0% |
| COc1cccc(NC(=O)NC2CCN(c3ccnc(Nc4cc(OC)c(OC)c(OC)c4)n3)C2)c1 (centres unmarked) [GSK1379763] | 15% |
| COc1cc2c(cc1OCCN1CCNCC1)ncc1c3ccc(C#N)cc3[nH]c21 | 25% |
| CSc1cccc2c(-c3ccncn3)c(-c3ccc(F)cc3)nn12 [GW514786] | 45% |
| Cn1cc(-c2ccc3c(c2)CCN3C(=O)Cc2cccc(Cl)c2)c2c(N)ncnc21 [GSK2606590] | 7% |
| CCS(=O)(=O)c1ccc(OC)c(Nc2nccc(-c3c(-c4cccc(NC(=O)c5c(F)cccc5F)c4)nn4ncccc34)n2)c1 [GSK326180] | 16% |
| CCn1c(-c2nonc2N)nc2c(C#CC(C)(C)O)ncc(OCCCCN)c21.O=C(O)C(F)(F)F.O=C(O)C(F)(F)F [GSK507274] | 19% |
| O=C(Nc1cccc(-c2nn3ccccc3c2-c2ccnc(Nc3cccc(C(F)(F)F)c3)n2)c1)c1c(F)cccc1F [GSK292658] | 0% |
| CN(c1ccc(NC(=O)Nc2cc(C(F)(F)F)ccc2F)cc1)c1ccnc(Nc2ccc(S(N)(=O)=O)cc2)n1 [GW809893] | 35% |
